Inconclusive results are not listed. The source made the active and inactive calls. The calls were made as follows: active = hit-call score of the fitted dose curve at least 0.9, where 1 is the maximum; inconclusive = response in the unintended direction; inactive = score below 0.9.

The nature of this assay: ACEA_ER_AUC_viability: ACEA Biosciences xCELLigence Real-Time Cell Analysis on Estrogen Receptor Agonism for Viability (AID 2283782).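 Also: continuous compound exposure with impedance area under curve over 80 h; hit means loss of impedance signal meaning reduced cell growth or viability.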 The gist of the method: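 T47D cells preconditioned in phenol red-free RPMI with charcoal-stripped FBS, then dosed with 8-point 1:4 series from 100 uM (up to 0.5% DMSO). Impedance monitored up to ~80 h; area-under-curve loss versus DMSO taken as viability.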
For `C=CCOc1nc(OCC=C)nc(OCC=C)n1`, the call was inactive. On to `O=C(O)CCCCCCCC(=O)O`, for which the outcome was inactive. One may read the AC50 as the midpoint of the concentration-response curve, whichever way the signal moves. In the case of `CCCCCCOC(=O)CC`, the AC50 is 23.9 µM (active). For `O=C(O)CCSCCC(=O)O`, the molecule was called inactive.

On to `O=C(O)c1ccc(C(=O)O)cc1`, for which the call was inactive. As to `O=[N+]([O-])c1cc(C(F)(F)F)ccc1Cl`, the half-maximal activity concentration (AC50) is 49.8 µM (active). `OCCOCCOCCOCCO`: the outcome was inactive. The same measure, in the same setting: the entry for `Clc1cccc(Cl)n1` is “inactive”. As for `C=CC(C)(O)CCC=C(C)CCC=C(C)C` (centres undefined), the half-maximal activity concentration (AC50) is 67.1 µM (active).

On to `CC(C)C[C@H]1C(=O)N2CCC[C@H]2[C@]2(O)O[C@](NC(=O)[C@@H]3C=C4c5cccc6[nH]c(Br)c(c56)C[C@H]4N(C)C3)(C(C)C)C(=O)N12`, for which the AC50 was 4.31 µM (active). Turning to `CCCCCNCCCCC`, the call was inactive. Still for that read-out and setting: with `CC(=O)OCCOC(C)=O` the entry was “inactive”. For the molecule `CCCCCCCCC=O`, the molecule was called inactive. On to `CNC[C@H](O)c1cccc(O)c1`, for which the half-maximal activity concentration (AC50) is 50 µM (active). As to `CC(C)(C)NC(N)=O`, the molecule was called inactive. On the same count and under the same terms, with `CCCCCOC(=O)CCC` the entry was “inactive”. As to `CCCCN`, the concentration at half-maximal activity (AC50) is 45.1 µM (active).

Consider `C=CC(=O)OCCOCCOCC`, for which the concentration at half-maximal activity (AC50) is 81.2 µM (active). Still for that read-out and setting: the figure for `O=C=NC1CCC(CC2CCC(N=C=O)CC2)CC1` (centres undefined) is 28.5 µM (active); for `CCC(O)CO` (centres undefined) it is 26 µM (active). Regarding `Cc1ccc(S)cc1`, the molecule was called inactive. Still for that read-out and setting: the entry for `Cc1cccc(C)c1[N+](=O)[O-]` is “inactive”. On to `CCCCCCCCCCN`, for which the concentration at half-maximal activity (AC50) was 45.2 µM (active). For the molecule `CC(C)C1CCC(O)CC1` (centres undefined), the molecule was called inactive. For the molecule `Cc1cccc(C)c1C`, the half-maximal activity concentration (AC50) is 26.4 µM (active). For the molecule `CCC(C)(O)CCC=C(C)C` (centres undefined), the AC50 is 79.1 µM (active). For the molecule `CCCCC(CC)COCCC#N` (centres undefined), the molecule was classed as inactive. `CC(=O)C(=O)O`: the half-maximal activity concentration (AC50) was 78 µM (active). For the molecule `C=COCCOCCOCCOC=C`, the call was inactive. On the same count and under the same terms, with `Cc1ccc(C(C)C)cc1O` the entry was “inactive”; with `COc1cccc(OC)c1`, “inactive”. Same read-out and setting: with `CCCC1CCC(=O)O1` (centres undefined) the entry was “inactive”. With `CCCCCCC#CC(=O)OC`, the molecule was called inactive.

Consider `CCC(=O)/C=C/C1C(C)=CCCC1(C)C` (centres undefined), for which the outcome was inactive.

Values taken from PubChem BioAssay (EPA / NIEHS).
